# CDC25B-CDK2 inh – human CDC25B-CDK2/CyclinA binding inhibition | P30305+P24941 | HTRF CDC25B-CDK2/CyclinA binding, anti-His/anti-Flag; stronger effect = higher value | z-score (no concentration beside the values) | 94,000 compounds, 0.72% hits | AID 1259370; in the data active means z-score above about 3.2
# HIV TAR-Tat – HIV-1 TAR-Tat binding disruption. z-score (concentration not given with the values). 100,000 compounds, 0.6% hits. AID 1259389. HIV-1 TAR RNA, Tat peptide displacement FRET; stronger effect = higher value; active means z-score of 3 or more in at least 2 runs
# * hit, by the source's call; / = no result shown. An excerpt weighted towards active compounds, which were near 0.93% of everything screened.
SMILES,CDC25B-CDK2 inh,HIV TAR-Tat
Fc1ccc(-c2noc3ncnc(Nc4cccc(Cl)c4)c23)cc1,/,-0.52
O=S(=O)(c1ccccc1)N1CCN(Cc2ccc3c(c2)OCO3)CC1,-0.65,1.2
COc1cc(C2NC(=O)c3c(sc4c3CCN(C)C4)N2)ccc1O (configuration not stated),-0.03,-8.1
O=C1CSC(c2cn(-c3ccccc3)nc2-c2ccccc2)N1Cc1cccnc1 (configuration not stated),-3.3,-0.02
CC1CCCC(C)N1C(=O)c1nn2c(c1Cl)NC(c1cccs1)CC2C(F)(F)F (configuration not stated),-1.1,2.7
COc1ccc(CNc2cc(-c3ccccc3)nc3nncn23)cc1,3.9,0.51
CN1C(=O)Cc2cc(S(=O)(=O)N3CCN(c4ccc(=O)n(-c5ccccc5)n4)CC3)ccc21,/,0.64
N#CC1=C(N)Oc2n[nH]c(-c3ccc4c(c3)OCO4)c2C1c1cccc(OC(=O)c2cccs2)c1 (configuration not stated),-0.79,/
CSCC[C@@H](C(=O)Nc1cccc(F)c1)N1Cc2ccccc2C1=O,-1.2,-0.95
CCOc1c(Br)cc(CNc2ccc3[nH]c(=O)[nH]c3c2)cc1OC,8.5*,-3.6
CCOC(=O)c1nn(-c2ccccc2)c(=O)c2c(N)scc12,19*,-4.9
Cc1cc2ncn(CCCOc3ccccc3)c2cc1C,-1.3,0.28
CC1=C(c2ccc(Cl)cc2)S(=O)(=O)NC1=NCCCN1CCCC1=O,-0.51,1.2
Cc1cc2nc(NC3=NCN(Cc4ccco4)CN3)nc(C)c2cc1C,14*,0.07
COC(=O)c1nnn(-c2cc(Cl)ccc2OC)c1C(=O)OC,-1.9,0.98
COc1cc(C2C3=C(CCCC3=O)NC3=C2C(=O)c2ccccc23)ccc1O (configuration not stated),-3.7,2.4
Cc1c(C(=O)O)sc2ncnc(NCC3CCCO3)c12 (configuration not stated),/,2.1
O=C(NCCSCc1c(F)cccc1Cl)c1cccs1,0.65,/
Cn1c(SCc2ccc(F)cc2)nc(=O)c2c1NC(=O)CC2c1cccc(O)c1 (configuration not stated),-1.2,-0.43
Cn1c(=O)n(Cc2ccccc2F)c(=O)c2c1nc1n2CCN1Cc1ccco1,/,4.7*
COc1ccc(-c2coc3cc(O)ccc3c2=O)c(OC)c1O,/,0.53
Cc1ccc(NC(=O)Nc2ccc3snnc3c2)cc1,-0.55,/
CN(CCCNC(=O)c1c(N2CCCC2=O)c2cc(F)ccc2n1C)C1CCCCC1,/,-0.95
O=C(O)CSCC(=O)Nc1cc(C(F)(F)F)cc(C(F)(F)F)c1,8.4*,/
Cc1ccc(NC(=O)Nc2c[nH]c(=O)[nH]c2=O)cc1,/,1.8
SMILES,CDC25B-CDK2 inh,HIV TAR-Tat
CCOc1ccc(CN2CCN(Cc3ccc4c(c3)OCO4)CC2)cc1,8.4*,1.1
CCOC(=O)c1nc2ccccc2[nH]c1=O,18*,-0.31
c1cnc2sc(N3CCC4(CC3)OCCO4)nc2c1,-2.2,/
CCn1c(=O)/c(=C2\Sc3ccccc3N2C)s/c1=C\c1cccc[n+]1C,/,1
Cc1onc(-c2ccccc2)c1C(=O)N1CCN(C(=O)C2COc3ccccc3O2)CC1 (configuration not stated),-2.8,/
O=C1C[C@@H](c2ccc(O)cc2)Oc2cc(O[C@@H]3O[C@H](CO)[C@@H](O)[C@H](O)[C@H]3O)cc(O)c21,/,3.2
O=C1c2cccc3c(SCCO)ccc(c23)C(=O)N1CCc1ccccn1,7.8*,/
COc1ccc(C2CC(=O)N3CN(c4ccccc4)CSC3=C2C#N)c(OC)c1 (configuration not stated),5.2*,-1.4
COc1ccc(N(C)C(=O)Nc2cn(C)c(=O)c3ccccc23)c(OC)c1,/,0.83
CSc1sc(-c2nc(C)cs2)c(C)c1-c1ccn(S(C)(=O)=O)n1,-2.2,/
COc1cc(OC)c(NC(=O)Nc2sc3nc4n(c(=O)c3c2C)CCC(C)CC4)cc1Cl (configuration not stated),11*,0.31
N#CC1=C2SCN(c3ccccc3F)CN2C(=O)CC1c1cccc(Br)c1 (configuration not stated),2.7,-1
CCn1nccc1C1CCCN1S(=O)(=O)c1ccc2c(c1)OCCO2 (configuration not stated),0.13,1.7
O=c1c(NC2CCCCC2)c(-c2ccccc2)c1=O,/,1.1
Cc1c(C(=O)O)sc2ncnc(N3CCN(c4ccccc4)CC3)c12,/,29*
CC(=O)C[n+]1cccc2cccc(O)c21,2.2,/
O=C(NCC1CCCO1)c1cccc(N2C(=O)CCS2(=O)=O)c1 (configuration not stated),-1.3,1.5
COC(=O)c1cc2oc3ccccc3c2n1CC(=O)NCc1ccco1,4.1,8*
COc1ccc2ccccc2c1C1CC(=O)N2CN(C3CCCCC3)CSC2=C1C#N (configuration not stated),6.1*,-1.6
O=C(O)C1Nc2c(O)cccc2C2C=CCC12 (configuration not stated),3.8,/
Cc1ccc(CN(C(=O)COc2cc(C)c(Cl)c(C)c2)C2CCS(=O)(=O)C2)o1 (configuration not stated),-0.01,2.7
CC(C)CNc1cc(N2CCN(C(=O)c3ccco3)CC2)c2noc3c2c1C(=O)c1ccccc1-3,-2.4,-5.2
O=C(O)CCCNc1cc(N2CCC(=O)CC2)c2noc3c2c1C(=O)c1ccccc1-3,14*,27*
Cc1nnc2c(Oc3ccc(Cl)cc3)nc3ccccc3n12,16*,0.92
COc1cc2c(cc1OC)C(C(=O)N1CCN(c3ccccn3)CC1)C1c3ccccc3CCN1C2=O (configuration not stated),-3.2,0.27
SMILES,CDC25B-CDK2 inh,HIV TAR-Tat
CC1SCC(=NOC(=O)c2ccccc2Cl)CS1 (configuration not stated),13*,/
CC1(C)CC(=O)C2=C(C1)Nc1ccccc1NC2c1cccc2ccccc12 (configuration not stated),13*,/
CCOc1ccc(N2COc3cc4c(cc3C2)OCO4)cc1,-3.6,/
O=C(C1CCCN(S(=O)(=O)N2CCOCC2)C1)N1CCN(c2ccc(F)cc2)CC1 (configuration not stated),/,-0.23
O=C(Cn1cnc(S(=O)(=O)N2CCCC2)c1)N1CCN(CCOc2ccc(Cl)cc2)CC1,/,0.62
Cc1cccc(N2CSC3=C(C#N)C(c4ccc(F)cc4)CC(=O)N3C2)c1 (configuration not stated),4.1*,-1.2
CCOC(=O)C1CCN(c2ncnc3sc(C(=O)O)c(C)c23)CC1,/,16*
CC(C)CCNc1nc2ccccc2n2nnnc12,-1.8,0.74
CCn1cnc2cc(NCc3cccc(Br)c3)ccc21,13*,0.37
CCOC(=O)Cc1cc(=O)n2[nH]c(-c3ccco3)nc2n1,13*,1.8
O=c1cc(-c2ccccc2)nc2nc(SCc3ccccc3)[nH]n12,-1.7,-3.1
Cc1ccc2c(c1)N(C(=O)CSC1=NS(=O)(=O)c3ccccc3N1)CCO2,/,0.87
CC(C)c1nnc(NC(=O)C(=O)c2c[nH]c3ccccc23)s1,-1.3,2
Cc1nc(NC2=NCN(Cc3ccco3)CN2)nc2ccccc12,-1.2,1.8
COCCNc1cc(N2CCN(C)CC2)c2noc3c2c1C(=O)c1ccccc1-3,-2.5,1.6
CCC(C(=O)NCc1cccs1)n1nc(C)c2sc3ccccc3c2c1=O (configuration not stated),-2.7,4*

# High-throughput results (PubChem)
